Measurements reported in PubChem BioAssay (NCI).
This is part of a sample that, as a whole, favours compounds with a hit. Of some 83,000 tested, about 20% had one in any assay.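 Cells were grown in 96-well plates and exposed to the test compound at a single concentration for 48 hours; results are reported as percent growth, with values below 10 considered active.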 Calls of active or inactive are those of the source.

Tests used:
Assay in all cases: NCI-60 one-dose screen, 48 h (100 = growth as untreated, 0 = no growth, -100 = all killed)
Settings in all cases: 10 µM
[1] = system: SR leukemia
[2] = system: OVCAR-8 ovarian
[3] = system: OVCAR-5 ovarian
[4] = system: OVCAR-4 ovarian
[5] = system: SK-OV-3 ovarian
[6] = system: IGROV1 ovarian
[7] = system: OVCAR-3 ovarian
[8] = system: HS 578T breast
[9] = system: NCI/ADR-RES ovarian
[10] = system: RPMI-8226 leukemia

Measured: growth

COc1ccc(NC(=O)CCn2cnc3c(cc(-c4ccccc4)n3-c3ccccc3)c2=O)cc1
inactive: [1] 95.7% | [2] 102% | [3] 94.7% | [4] 72.1% | [5] 58.1% | [6] 78.9% | [7] 98% | [8] 46% | [9] 63%

O=S(=O)(NC1c2ccccc2Oc2ccccc21)c1ccccc1
inactive: [1] 58.3% | [2] 88.8% | [3] 101% | [4] 88.6% | [5] 99.6% | [6] 97.3% | [9] 90.9%

Clc1ccc(-c2nc(-c3cccs3)cn3ccnc23)cc1
inactive: [1] 59.5% | [2] 81% | [3] 108% | [4] 64.6% | [5] 50.2% | [6] 60.9% | [7] 72.6% | [8] 87% | [9] 55.5%

COc1ccc(C2C=C(c3ccc(OC)c(OC)c3)N=C3SC=CN32)c(Br)c1 (centres undefined)
active: [1] -14.8%
inactive: [2] 66.2% | [3] 102% | [4] 62.5% | [5] 101% | [6] 69.8% | [7] 56.9% | [8] 90.4% | [9] 78.2%

Oc1cc(O)c(Br)cc1Br
inactive: [1] 85.7% | [2] 103% | [3] 107% | [4] 98.2% | [5] 107% | [6] 102% | [7] 110% | [8] 107% | [9] 105%

COC1OC2COC(c3ccccc3)OC2C(=O)C1NC(=O)c1ccccc1 (centres undefined)
inactive: [1] 122% | [2] 101% | [3] 93.7% | [4] 103% | [5] 105% | [6] 114% | [7] 99.8% | [8] 96.6% | [9] 103%

Cc1nc2ccc(-n3c(-c4ccc(Cl)cc4)nc4ccccc4c3=O)cc2n1Cc1ccccc1
inactive: [1] 86.7% | [2] 93.4% | [3] 118% | [4] 90.7% | [5] 87.3% | [7] 99.6% | [8] 101% | [9] 94.9%

CCOC(=O)c1sc(NC(=O)c2cc(OC)c(OC)c(OC)c2)nc1C
active: [6] -10.1%
inactive: [1] 79% | [2] 99.3% | [3] 108% | [4] 113% | [5] 152% | [7] 103% | [8] 80.8% | [9] 103%

N=C(N)c1ccc(-c2ccc(-c3cccs3)s2)nc1
inactive: [2] 55.7% | [3] 62.5% | [4] 34.7% | [5] 63.4% | [6] 70.4% | [7] 38.6% | [8] 80.1% | [9] 84.8%
active: [10] -24.2%

Cc1ccc(C(=O)O)c(N)c1C
inactive: [1] 98.4% | [2] 100% | [3] 106% | [4] 99.3% | [5] 93.5% | [6] 91% | [7] 104% | [8] 106% | [9] 106%

COc1cc(-c2cc(/C=C/C(C)=O)[nH]n2)cc(OC)c1OC
inactive: [10] 22.8% | [2] 73.5% | [3] 94.5% | [4] 70.8% | [5] 109% | [6] 73.8% | [7] 85.2% | [8] 91.8% | [9] 80.7%

Oc1ccccc1-c1nnc(Cn2c(Cc3cccc4ccccc34)nc3ccccc32)o1
inactive: [1] 94.8% | [2] 101% | [3] 96.8% | [4] 99.2% | [5] 98.7% | [6] 111% | [7] 101% | [8] 99.5% | [9] 93.8%

COc1cc(Cn2c(-c3ccccc3)cc3c2-c2oncc2CC3)cc(OC)c1
active: [1] 2.06% | [5] 0.474% | [6] 7.96% | [7] -47.1% | [8] -6.35% | [9] -19.5%
inactive: [2] 21.7% | [3] 42.6% | [4] 51.8%

COc1cc(CSc2nc3ccc(C)cc3c(=O)n2-c2ccccc2)cc(OC)c1OC
inactive: [1] 20.3% | [2] 52.9% | [3] 46.4% | [4] 57.2% | [5] 13.6% | [6] 33.2% | [8] 28.2% | [9] 17.8%
active: [7] -1.43%

C[N+]1=C(/C=C/c2ccc(I)cc2)C(C)(C)c2ccccc21
inactive: [2] 67.5% | [3] 90.1% | [4] 109% | [5] 107% | [6] 92.3% | [7] 34.4% | [8] 101% | [9] 101%
active: [1] -8.97%

C[C@]12CC[C@H]3[C@@H](CCC4=CC(=O)CC[C@@]43C)[C@@H]1CC[C@@H]2c1csc(N)n1
inactive: [1] 26.4% | [2] 46.5% | [3] 99.8% | [4] 23.1% | [5] 89.1% | [6] 87.3% | [7] 63% | [8] 104% | [9] 32.1%

COc1nc2c(c(=O)[nH]1)C(c1ccc(Oc3ccnc4cc(Cl)ccc34)c(OC)c1)C=C(c1cc(OC)c(OC)c(OC)c1)N2 (centres undefined)
inactive: [1] 74.1% | [2] 97.4% | [3] 92.6% | [4] 106% | [5] 99.5% | [6] 107% | [7] 108% | [8] 98.3% | [9] 101%

COc1ccc(-c2ccccc2)cc1C(=O)c1ccc(-c2ccccc2)cc1
inactive: [1] 23.8% | [2] 93.1% | [3] 87.8% | [4] 96.3% | [5] 76.6% | [6] 63.5% | [7] 60.9% | [8] 81.5% | [9] 41.2%

CN(C)c1ccc2c(c1)OC(N)=C(C#N)C2c1ccc2c(c1)CCCN2C (centres undefined)
active: [7] 3.67% | [9] 0.712%
inactive: [1] 29.5% | [2] 30.9% | [3] 78.2% | [4] 56.3% | [5] 24.4% | [8] 20.1%

N#CC1C=Cc2c(ccc3ccccc23)N1C(=O)c1ccccc1 (centres undefined)
inactive: [1] 13.9% | [2] 25.7% | [3] 45.4% | [4] 45.2% | [6] 26%
active: [5] 4.99% | [7] -56.5% | [8] -8.86% | [9] -21.8%

COc1cc(/C=C2\C(=O)Nc3cc(C)c(O)cc32)cc(OC)c1OC
inactive: [2] 72.1% | [3] 94.5% | [4] 62.6% | [5] 77.5% | [6] 47.7% | [7] 35.7% | [8] 56.6% | [9] 51.4%
active: [10] -18.3%

O=S(=O)(O)C1(O)CCCCC1
inactive: [1] 83.1% | [2] 79.3% | [3] 90.5% | [4] 79.1% | [5] 94.9% | [6] 65.9% | [8] 104% | [9] 95.4%

COc1ccc(-c2nc(-c3nc4ccc(C)cc4[nH]3)c3ccccn23)cc1
active: [2] 6.19%
inactive: [1] 33.2% | [3] 88.5% | [4] 44.1% | [5] 85.9% | [6] 36.5% | [7] 72.6% | [8] 74.7% | [9] 22.6%

COc1ccc(C2CC(c3ccc(-c4ccccc4)cc3)=NN2c2ccc(S(N)(=O)=O)cc2)cc1 (centres undefined)
inactive: [1] 80% | [2] 70.2% | [3] 90% | [4] 70% | [6] 46.3% | [7] 89.9% | [8] 85.5% | [9] 60.7%

COc1ccc2c(c1)/C(=C/c1cc(OC)c(OC)c(OC)c1)C(=O)N2C
inactive: [1] 17% | [2] 28.8% | [3] 66.4% | [4] 47.3% | [5] 19.3%
active: [6] 0.661% | [7] -72% | [8] -12.4% | [9] 2.46%

Cn1c(N)c(N=Cc2ccccc2)c(=O)n(C)c1=O
inactive: [1] 96.2% | [2] 110% | [3] 133% | [4] 111% | [5] 96.4% | [6] 106% | [7] 120% | [8] 100% | [9] 110%

COc1cc(OC)cc(N2CCN(C(=O)Nc3nc4cc(F)ccc4nc3OC)CC2)c1
active: [1] 8.23% | [7] -11.8% | [9] -2.42%
inactive: [2] 12.7% | [3] 49% | [4] 44% | [5] 14.4% | [6] 17.6% | [8] 37.6%

CCCCCCOc1ccc(/C=C/C(=O)c2ccc(B(O)O)cc2)cc1
inactive: [1] 48.4% | [2] 81.2% | [3] 77.3% | [4] 64.6% | [6] 64.7% | [7] 97.1% | [8] 60.3% | [9] 77.4%

COc1ccc(-c2nc3sc(-c4ccccc4)c(-c4ccccc4)n3c2/C=C/c2ccc(F)cc2)cc1
inactive: [1] 90.5% | [2] 85% | [3] 88.2% | [4] 83.2% | [5] 91.1% | [6] 115% | [7] 94.1% | [8] 95.8% | [9] 103%
